SMILES strings stand for the structures. Values without a mark were called inactive. Inconclusive results are not listed. Activity calls are given as the source filed them. Unless noted, calls follow the shape of the full dose curve.

Drawing on PubChem BioAssay (Tox21), this text covers Potency for eight molecules.

A short description of test [1]: Nuclear factor erythroid 2-related factor 2/antioxidant responsive element (Nrf2/ARE) small molecule agonists: qHTS cell viability counter screen in human keratinocytes (AID 1919968; active = well fitted curve in the direction sought with a large enough effect in the repeat runs; an effect the other way counts as inactive or inconclusive; also: nearly all actives have a fitted effect of over 55% in size; also: potency is read from the fitted curve at half-maximal effect). The procedure, abridged:
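Stably transfected HaCaT (KeratinoSens), 1,500/well. Test agents in DMSO were applied for 23 h, 37 C/5% CO2. CellTiter-Fluor was incubated 1 h before the fluorescence read.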
In general terms: Quantitative high-throughput screening tests each substance at several concentrations.

A short description of test [2]: Nuclear factor erythroid 2-related factor 2/antioxidant responsive element (Nrf2/ARE) small molecule agonists: luciferase reporter gene qHTS assay in human keratinocytes (AID 1919969; also: nearly all actives have a fitted effect of over 35% in size; also: potency is read from the fitted curve at half-maximal effect). (In a reporter assay the amount or activity of a reporter protein is the signal.)
Test [3] concerns the target Gonadotropin-releasing hormone receptor (Homo sapiens) (UniProt P30968). Briefly: Human gonadotropin-releasing hormone receptor (GnRHR) small molecule agonists, calcium flux assay in GnRHR-HEK293 cells (AID 1920063). Also: nearly all actives have a fitted effect of over 35% in size. The method, boiled down:
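Stable human GnRHR HEK293 line. 18 h plating, then calcium dye for 1 h at 37 C. Agonist-mode compound addition from DMSO stocks; fluorescence monitored 3 min.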

Test [4] addresses KiSS-1 receptor (Homo sapiens) (UniProt Q969F8). The test can be described thus: Human kisspeptin (KISS1R) small molecule agonists, calcium flux assay in KISS1R-HEK293 cells (AID 1920064; active = well fitted curve in the direction sought with a large enough effect in the repeat runs; an effect the other way counts as inactive or inconclusive). The method, boiled down:
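After overnight (18 h) culture at 37 C/5% CO2, human KISS1R-HEK293 cells received calcium dye for 1 h, then test compound; emission at 540 nm (excitation 480 nm) was tracked for 3 min.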
Background: A change in cytosolic calcium serves as a functional read-out for many receptors and channels.

Test [5] can be described thus: G protein-coupled receptor (GPCR) small molecule agonists, calcium flux assay: HEK293 wild type cell line counter screen (AID 1920065). The method, boiled down:
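Following 18 h incubation at 37 C/5% CO2, plates got calcium dye for 1 h; compounds, ATP or DMSO were then pinned in and fluorescence followed kinetically (480/540 nm).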

Test [6] can be described thus: p53 small molecule agonists, cell-based qHTS assay with human liver microsomes: qHTS cell viability counter screen (AID 1963579). Also: nearly all actives have a fitted effect of over 45% in size. Also: potency is read from the fitted curve at half-maximal effect. The procedure, abridged:
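Metabolic activation used human liver microsomes and NADPH, both 0.5 mg/mL final, over 16 hours at 37 C on p53RE-bla cells (4,000/well). Cytotoxicity measured by CellTiter-Glo luminescence, 30 min at room temperature.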

Test [7] can be described thus: p53 small molecule agonists, cell-based qHTS assay with rat liver microsomes: qHTS cell viability counter screen (AID 1963580). Also: nearly all actives have a fitted effect of over 45% in size. The method, boiled down: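 After the beta-lactamase ratio was read, CellTiter-Glo was added to the same wells and luminescence measured at 30 min; cells had been treated 16 h at 37 C with compounds, rat liver microsomes and NADPH (0.5 mg/mL final each).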

Test [8] can be described thus: p53 small molecule agonists, cell-based qHTS assay: qHTS cell viability counter screen (AID 1963581). Also: nearly all actives have a fitted effect of over 45% in size. The procedure, abridged: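 qHTS counter screen: 16 h compound exposure at 37 C of p53RE-bla HCT-116 cells (4,000 per well, seeded 5 h prior), cell viability by ATP luminescence.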
The target in test [9] is 5-hydroxytryptamine receptor 2A (Homo sapiens) (UniProt P28223). Briefly: 5-hydroxytryptamine receptor 2A (HTR2A) small molecule antagonists, cell-based qHTS assay (AID 1963586). Also: nearly all actives have a fitted effect of over 45% in size. The procedure, abridged:
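CHO cells stably expressing human HTR2A were plated for 18 h at 37 C, then loaded with calcium dye for 1 h. Compounds were preincubated 5 min at room temperature before DOI (4 nM solution) was added. Kinetic fluorescence was read for 3 min.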

For test [10] the target is unchanged. The test can be described thus: 5-hydroxytryptamine receptor 2A (HTR2A) small molecule agonists, cell-based qHTS assay (AID 1963587). Also: nearly all actives have a fitted effect of over 30% in size. The procedure, abridged:
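CHO cells stably expressing human HTR2A, plated 18 h, loaded with calcium dye 1 h at 37 C. Agonist mode: compounds added and intracellular calcium fluorescence recorded kinetically for 2 min at 1 sec intervals.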

Test [11] concerns the target Muscarinic acetylcholine receptor M1 (Homo sapiens) (UniProt P11229). Briefly: Cholinergic receptor muscarinic 1 (CHRM1) small molecule antagonists, cell-based qHTS assay (AID 1963588). Also: nearly all actives have a fitted effect of over 40% in size. The method, boiled down:
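Compounds were tested at 15 concentrations in three independent runs. Dye-loaded CHRM1-CHO cells were exposed 5 min at room temperature before stimulation by acetylcholine added at 50nM. Intracellular calcium was read kinetically on FDSS for 3 min.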

The target is the same in test [12]. The test can be described thus: Cholinergic receptor muscarinic 1 (CHRM1) small molecule agonists, cell-based qHTS assay (AID 1963589). Also: nearly all actives have a fitted effect of over 35% in size. The method, boiled down: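 Kinetic fluorescence (1 s intervals) of calcium-sensitive dye in human M1 CHO cells after compound addition; cells pre-incubated 18 h at 37 C/5% CO2 and dye-loaded 1 h.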
The target in test [13] is Beta-2 adrenergic receptor (Homo sapiens) (UniProt P07550). Briefly: Adrenergic beta2 receptor (ADRB2) small molecule antagonists, cell-based qHTS assay (AID 1963592). Also: series mostly up to about 92 µM; nearly all actives have a fitted effect of over 50% in size. The procedure, abridged: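 Assay format: CHO-ADRB2 cells, 18-20hr seeding at 37C/5% CO2, then compound plus 1nM isoproterenol agonist mix for 0.5hr RT. Homogeneous time-resolved fluorescence cAMP detection after 1hr, expressed as 665/615 nm ratio.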

For test [14], the target named is D(2) dopamine receptor (Homo sapiens) (UniProt P14416). The test can be described thus: Dopamine D2 receptor (DRD2) small molecule agonists, cell-based qHTS assay (AID 1963594). Also: nearly all actives have a fitted effect of over 35% in size. The procedure, abridged: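 HEK293 cells stably expressing human DRD2, pre-treated with PDE inhibitor Ro20-1724 (0.1 mM final) and compound 10 min at room temperature, then stimulated with NKH477 (200nM […]) for 30 min. cAMP read by HTRF (665/620 nm).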

A short description of test [15]: cAMP Responsive Elements (CRE) small molecule antagonists, cell-based qHTS assay (AID 1963591; active = well fitted inhibition curve with a large enough effect in the signal ratio in the repeat runs, not every such curve was filed as active; the % refers to the signal ratio). The method, boiled down:
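Reporter line CRE-bla HEK 293T in dialyzed-FBS DMEM; cells preincubated 18 h, treated 3 h with compound plus NKH477 (0.25 uM final); LiveBLAzer FRET, 2 h RT.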

The target in test [16] is D(2) dopamine receptor (Homo sapiens) (UniProt P14416). Briefly: Dopamine D2 receptor (DRD2) small molecule antagonists, cell-based qHTS assay (AID 1963595; active = well fitted inhibition curve with a large enough effect in the signal ratio in the repeat runs, with a control signal flat; the % refers to the signal ratio). The procedure, abridged:
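Antagonism was scored as restored cAMP in HEK293-DRD2 cells. These cells were stimulated with 200 nM NKH477 and 12 nM quinpirole for 30 min at room temperature, in the presence of 0.1 mM Ro20-1724.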

Test [17] addresses Beta-2 adrenergic receptor (Homo sapiens) (UniProt P07550). The test can be described thus: Adrenergic beta2 receptor (ADRB2) small molecule agonists, cell-based qHTS assay (AID 1963593).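 Also: CHO cells stably overexpressing human ADRB2.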 The procedure, abridged: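 CHO cells stably over-expressing ADRB2 were plated overnight at 37C, then dosed with compounds plus a stimulation mix containing 100uM IBMX and 25uM Ro-20-1724 for 0.5hr at room temperature. cAMP was measured by HTRF competition, 1hr.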

A short description of test [18]: cAMP Responsive Elements (CRE) small molecule agonists, cell-based qHTS assay (AID 1963590). The method, boiled down: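 Test agents in DMSO were incubated 3 h at 37 C/5% CO2 with CRE-bla HEK 293T cells seeded 18 h earlier; LiveBLAzer B/G FRET substrate was added and read after 2 h at room temperature.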

Sequence of 5-hydroxytryptamine receptor 2A (Homo sapiens) (P28223 whole entry, looked up): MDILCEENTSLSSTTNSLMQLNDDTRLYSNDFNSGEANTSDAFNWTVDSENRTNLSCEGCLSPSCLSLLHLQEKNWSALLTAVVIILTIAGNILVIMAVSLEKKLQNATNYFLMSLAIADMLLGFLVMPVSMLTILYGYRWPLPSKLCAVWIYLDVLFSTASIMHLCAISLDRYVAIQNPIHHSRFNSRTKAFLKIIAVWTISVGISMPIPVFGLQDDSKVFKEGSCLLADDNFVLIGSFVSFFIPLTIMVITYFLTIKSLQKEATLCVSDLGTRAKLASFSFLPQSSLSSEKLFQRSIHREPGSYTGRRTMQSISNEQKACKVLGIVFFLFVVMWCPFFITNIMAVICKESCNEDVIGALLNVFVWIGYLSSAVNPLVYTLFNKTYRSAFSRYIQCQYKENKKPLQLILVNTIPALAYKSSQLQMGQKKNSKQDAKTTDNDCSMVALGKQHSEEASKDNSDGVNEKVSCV
Sequence of Gonadotropin-releasing hormone receptor (Homo sapiens) (P30968 whole entry, looked up): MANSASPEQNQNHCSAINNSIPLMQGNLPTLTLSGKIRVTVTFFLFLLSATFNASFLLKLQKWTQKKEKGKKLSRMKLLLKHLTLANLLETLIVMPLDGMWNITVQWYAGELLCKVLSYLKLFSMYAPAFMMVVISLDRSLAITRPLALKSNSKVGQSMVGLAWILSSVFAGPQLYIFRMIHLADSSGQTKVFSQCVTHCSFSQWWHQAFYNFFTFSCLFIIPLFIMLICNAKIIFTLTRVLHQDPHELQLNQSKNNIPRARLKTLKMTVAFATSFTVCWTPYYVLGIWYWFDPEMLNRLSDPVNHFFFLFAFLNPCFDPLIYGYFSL
Sequence of Beta-2 adrenergic receptor (Homo sapiens) (P07550 whole entry, looked up): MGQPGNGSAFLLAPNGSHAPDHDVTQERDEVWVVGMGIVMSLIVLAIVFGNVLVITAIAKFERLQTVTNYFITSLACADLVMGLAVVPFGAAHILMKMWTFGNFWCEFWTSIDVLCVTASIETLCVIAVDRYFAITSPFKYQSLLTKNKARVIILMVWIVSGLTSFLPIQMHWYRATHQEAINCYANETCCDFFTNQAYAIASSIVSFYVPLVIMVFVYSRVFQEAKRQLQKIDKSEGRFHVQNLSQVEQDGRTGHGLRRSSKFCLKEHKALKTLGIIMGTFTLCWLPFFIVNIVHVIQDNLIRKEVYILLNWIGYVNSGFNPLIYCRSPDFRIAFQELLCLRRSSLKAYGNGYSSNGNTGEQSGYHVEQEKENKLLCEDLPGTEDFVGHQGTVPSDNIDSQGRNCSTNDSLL
Sequence of Muscarinic acetylcholine receptor M1 (Homo sapiens) (P11229 whole entry, looked up): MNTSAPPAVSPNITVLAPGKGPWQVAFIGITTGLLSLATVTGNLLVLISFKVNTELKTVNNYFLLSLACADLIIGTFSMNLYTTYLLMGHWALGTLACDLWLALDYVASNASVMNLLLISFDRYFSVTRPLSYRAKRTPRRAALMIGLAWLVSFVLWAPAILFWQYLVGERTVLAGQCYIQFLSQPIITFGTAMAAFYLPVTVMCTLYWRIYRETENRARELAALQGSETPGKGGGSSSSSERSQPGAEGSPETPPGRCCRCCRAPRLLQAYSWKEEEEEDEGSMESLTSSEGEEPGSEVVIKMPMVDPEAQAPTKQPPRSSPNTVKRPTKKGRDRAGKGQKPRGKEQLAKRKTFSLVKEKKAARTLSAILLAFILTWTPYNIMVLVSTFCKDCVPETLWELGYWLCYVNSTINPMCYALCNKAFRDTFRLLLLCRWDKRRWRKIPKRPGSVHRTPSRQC
Sequence of KiSS-1 receptor (Homo sapiens) (Q969F8 whole entry, looked up): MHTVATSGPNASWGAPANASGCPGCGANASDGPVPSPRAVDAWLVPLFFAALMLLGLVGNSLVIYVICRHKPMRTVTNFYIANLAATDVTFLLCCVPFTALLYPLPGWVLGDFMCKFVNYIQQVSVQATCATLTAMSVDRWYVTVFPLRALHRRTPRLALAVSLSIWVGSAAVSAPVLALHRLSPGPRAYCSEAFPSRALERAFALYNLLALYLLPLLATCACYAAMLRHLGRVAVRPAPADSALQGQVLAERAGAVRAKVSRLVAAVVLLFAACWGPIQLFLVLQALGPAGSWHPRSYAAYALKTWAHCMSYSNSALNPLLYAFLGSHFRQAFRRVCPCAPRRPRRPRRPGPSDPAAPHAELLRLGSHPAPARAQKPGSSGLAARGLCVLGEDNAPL
Sequence of D(2) dopamine receptor (Homo sapiens) (P14416 whole entry, looked up): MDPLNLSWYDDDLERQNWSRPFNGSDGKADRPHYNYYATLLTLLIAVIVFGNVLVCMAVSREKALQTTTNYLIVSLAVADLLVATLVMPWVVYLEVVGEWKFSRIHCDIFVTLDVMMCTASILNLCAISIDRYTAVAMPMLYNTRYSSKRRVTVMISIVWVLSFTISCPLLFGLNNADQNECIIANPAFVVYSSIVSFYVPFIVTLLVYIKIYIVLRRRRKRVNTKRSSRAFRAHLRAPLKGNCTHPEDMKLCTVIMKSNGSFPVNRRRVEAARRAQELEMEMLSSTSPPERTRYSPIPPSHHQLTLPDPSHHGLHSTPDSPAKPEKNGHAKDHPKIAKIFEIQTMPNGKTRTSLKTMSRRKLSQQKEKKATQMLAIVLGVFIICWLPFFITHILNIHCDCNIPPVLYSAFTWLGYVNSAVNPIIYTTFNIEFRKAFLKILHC

Regarding `CCCCCCC(C)Nc1ccc(Nc2ccccc2)cc1` (configuration not stated), the Potency in test [1] was 48.6 µM (active); in test [6], 40.8 µM (active). The Potency entry in test [2], in [3], in test [4], in test [5], in [7] and in test [8] was “inactive” in each case. Also, the Potency result in test [9], in [10], in [11], in test [12], in test [13] and in test [14] was “inactive” in each case.

For the molecule `CCC(C)(CCC(C)C)C(=O)O` (configuration not stated), the Potency entry in [1], in test [2], in test [3], in test [4], in test [5] and in test [6] was “inactive” in each case. Also, the Potency entry in [7], in test [8], in test [9], in test [10], in test [11] and in test [12] was “inactive” each time. Moreover, the Potency result in [15], in [13], in [14] and in [16] was “inactive” throughout.

Regarding `CC/C=C/CCCCCCCCCCOC(C)=O`, the Potency result in test [1], in test [2], in [3], in [4], in [5] and in test [6] was “inactive” each time. The Potency result in test [7], in test [8], in test [9], in [10], in test [11] and in test [12] was “inactive” each time. Further, the Potency result in test [15], in test [13], in [17], in [14] and in [16] was “inactive” in each case.

As to `CO/N=C1\CN(c2nc3c(cc2F)c(=O)c(C(=O)O)cn3C2CC2)CC1CN` (configuration not stated), the Potency result in test [1], in test [2], in test [3], in test [4], in test [5] and in test [6] was “inactive” each time. In addition, the Potency entry in test [7], in [8], in test [9], in [10], in test [11] and in test [12] was “inactive” each time. Moreover, the Potency result in test [15], in test [14] and in test [16] was “inactive” throughout.

Take `CC(C)(C)c1ccc(-c2ccc(C(C)(C)C)cc2)cc1`: the Potency result in [1], in test [2], in test [3], in test [4], in test [5] and in test [6] was “inactive” each time. The Potency entry in test [7], in [8], in test [9], in test [10], in test [11] and in test [12] was “inactive” in each case. The Potency entry in test [18], in test [13], in test [14] and in test [16] was “inactive” each time.

For the molecule `CCOc1ccc2nc(S(N)(=O)=O)sc2c1`, the Potency entry in test [1], in test [3], in test [4], in [5], in [6] and in [7] was “inactive” in each case. For the same molecule, the Potency result in test [8], in test [9], in test [10], in [11], in [12] and in [18] was “inactive” throughout. The Potency entry in test [13], in test [17], in test [14] and in [16] was “inactive” in each case. In test [2], the Potency was 6.68 µM (active).

For the molecule `CCCCN1C(=O)c2ccccc2C1=O`, the Potency result in [1], in [2], in test [3], in test [4], in test [5] and in [6] was “inactive” in each case. Further, the Potency entry in test [7], in [8], in test [9], in test [10], in [11] and in [12] was “inactive” in each case. Also, the Potency result in [18], in [13], in [14] and in test [16] was “inactive” throughout.

For the molecule `COC(=O)c1ccc(C(=O)OC)c(C(=O)OC)c1`, the Potency result in test [1], in [2], in [3], in test [4], in test [5] and in test [6] was “inactive” each time. The Potency result in test [7], in [8], in test [9], in test [10], in test [11] and in test [12] was “inactive” in each case. Moreover, the Potency entry in test [18], in test [13], in [17] and in [16] was “inactive” in each case.
